Assay outcomes as filed in PubChem.
USP28 inh – human USP28 deubiquitinase inhibition; Q96RU2; purified USP28, Ub-rhodamine cleavage fluorescence, 30 min; inhibition, % at 25 µM; 47,000 compounds, 3% hits
Target sequence (Q96RU2 whole entry, looked up): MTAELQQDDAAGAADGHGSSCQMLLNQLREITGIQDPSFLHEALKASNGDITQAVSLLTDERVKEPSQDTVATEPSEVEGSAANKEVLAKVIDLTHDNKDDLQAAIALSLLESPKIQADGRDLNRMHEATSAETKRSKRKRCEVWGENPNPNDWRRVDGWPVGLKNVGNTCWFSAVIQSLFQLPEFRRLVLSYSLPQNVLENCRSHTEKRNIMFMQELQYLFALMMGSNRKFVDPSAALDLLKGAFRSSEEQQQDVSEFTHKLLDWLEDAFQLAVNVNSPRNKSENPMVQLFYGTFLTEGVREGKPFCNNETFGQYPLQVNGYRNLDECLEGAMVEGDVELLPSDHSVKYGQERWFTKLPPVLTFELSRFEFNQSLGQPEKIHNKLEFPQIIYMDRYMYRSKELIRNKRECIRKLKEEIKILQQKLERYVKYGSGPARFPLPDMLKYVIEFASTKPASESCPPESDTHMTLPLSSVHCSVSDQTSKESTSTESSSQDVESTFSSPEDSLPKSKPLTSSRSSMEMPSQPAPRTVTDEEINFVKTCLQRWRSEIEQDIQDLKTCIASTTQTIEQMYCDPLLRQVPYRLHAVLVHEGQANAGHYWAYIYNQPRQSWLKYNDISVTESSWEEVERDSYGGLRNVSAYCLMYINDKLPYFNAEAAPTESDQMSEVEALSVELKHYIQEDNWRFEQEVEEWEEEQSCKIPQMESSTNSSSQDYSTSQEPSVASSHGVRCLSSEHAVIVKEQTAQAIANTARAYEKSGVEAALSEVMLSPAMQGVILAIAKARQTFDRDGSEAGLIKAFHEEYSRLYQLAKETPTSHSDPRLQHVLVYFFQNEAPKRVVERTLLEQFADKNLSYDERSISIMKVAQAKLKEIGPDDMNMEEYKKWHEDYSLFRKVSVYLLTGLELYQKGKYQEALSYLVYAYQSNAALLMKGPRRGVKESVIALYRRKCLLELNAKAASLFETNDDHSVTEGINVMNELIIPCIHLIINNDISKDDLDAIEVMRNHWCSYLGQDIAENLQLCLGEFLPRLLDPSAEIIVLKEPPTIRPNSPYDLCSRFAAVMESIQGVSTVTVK
USP17 block – inhibitors of human USP17 deubiquitinase; 47,000 compounds, 6.5% hits; A8MUK1; inhibition, % at 50 µM; AID 1645855; purified USP17, Ub-rhodamine cleavage fluorescence, 3 h
USP30 inh – blocks human USP30 ubiquitin-rhodamine cleavage; purified USP30, Ub-rhodamine cleavage fluorescence; Q70CQ3; inhibition, % at 25 µM; 47,000 compounds, 5.3% hits
Of the large screens only hits and unclear results are named; the others gave an inactive call. Rows were chosen to be rich in hits. Some 11% of all compounds tested hit in one or more screens of this group. No stated cut-off is given here; in the data, active means inhibition above about 30%; inactive means the rest.

Cc1cc(C(=O)Nc2cc(S(=O)(=O)N3CCOCC3)ccc2N2CCOCC2)c2ccccc2n1	none
Cc1cc(OCC(=O)Nc2ccc(C#N)cc2)nc(-c2ccc(F)cc2)n1	none
Cc1ccc(NC(=O)C2C3C=CC4(O3)C2C(=O)N(C2CC2)C4C(=O)NC2CCCCC2)cc1C (configuration not stated)	none
Cc1nc(N[C@@H](Cc2ccccc2)C(=O)O)c2oc3ccccc3c2n1	none
CC(C)CN1C[C@H]2CCN(C(=O)c3cccnc3)CC[C@H]2S1(=O)=O	none
COc1ccccc1NC(=O)C1CCCN(S(=O)(=O)Cc2ccc(F)cc2)C1 (configuration not stated)	none
CC(=O)N1CCN(C(=O)c2cccc(N3C(=O)C(C)(C)CS3(=O)=O)c2)CC1	none
CC(=O)c1cccc(NC(=O)CNC(=O)c2cc3ccccc3o2)c1	none
O=S(=O)(c1ccc2c(c1)OCCO2)n1c(/C=C/c2ccccc2Cl)nc2ccccc21	none
O=C(Cn1cnc(-c2noc(-c3ccncc3)n2)c1)N1CCN(c2ccc(F)cc2)CC1	none
COCC(=O)N1CCC([C@@H]2C[C@H](C(F)(F)F)n3nc(C(C)(C)C)cc3N2)CC1	USP17 block 51 (no result: USP28 inh, USP30 inh)
Cn1cc(-c2nc(C(=O)Nc3ccc(C#N)cc3)cs2)c2cccnc21	none
COc1ccc(C(=O)[C@H]2CCCN(C(=O)c3cc(C(C)(C)C)[nH]n3)C2)cc1	none
COc1ccc(-c2ocnc2C(=O)NCc2cccc(OC)c2)cc1	USP28 inh 44
O=C(NCC(F)F)C1(Cc2ccccc2-c2cccnc2)CCOCC1	none
CCOC(=O)c1cc2c(ccn2C)n1CC(=O)N(Cc1ccc(Cl)cc1)c1ccccc1	USP17 block 43
COc1cccc(C(=O)Nc2ccccc2-c2nc(-c3ccncc3)no2)c1	USP30 inh 39
Cc1ccc(Cl)cc1N1CCN(C(=O)CN2Cc3ccccc3C2=O)CC1	USP28 inh 46.6
CN(C)C=Nc1c(C#N)cnn1-c1ccc([N+](=O)[O-])cc1	USP30 inh 73.9
Cc1ccc(C(=O)C2CC(=O)Nc3c2c(C)nn3-c2ccc(C)c(C)c2)s1 (configuration not stated)	USP17 block 70, USP30 inh 50
Cc1ccc(C)c(Cn2c(C3CCCO3)nc3ccccc32)c1 (configuration not stated)	none
Cc1cccc(N2CCN(C(=O)CN3Cc4ccccc4C3=O)CC2)c1C	none
Cc1ccc(S(=O)(=O)N2CCC(C(=O)Nc3nnc(C)o3)CC2)cc1	none
CCOc1ccccc1N(C(=O)c1ccc2c(c1)OCCO2)C(C(=O)NC1CCCCC1)c1ccc(O)cc1 (configuration not stated)	none
Cc1nc(N2CCCC2)ncc1-c1cc(=O)[nH]c(Nc2ccc(Cl)cc2Cl)n1	none
O=C(Nc1ccc(Br)cc1)c1cc(=O)[nH]c2ccccc12	USP30 inh 35
CC(C)NC(=O)CN1C(=O)C(C)(C)Oc2ccc(C(=O)c3ccco3)cc21	none
CC(NC(=O)C1CCN(C2=NS(=O)(=O)c3ccccc32)CC1)c1ccccc1 (configuration not stated)	none
CC(C)CC1NC(=O)C2CCCN2C1=O (configuration not stated)	USP28 inh 51, USP17 block 71
Cc1nn(-c2ccccc2)c2c1[C@@H](c1ccc3c(c1)OCCO3)[C@H](NC(=O)c1ccccc1)C(=O)N2	none
CCOc1ccc2c(c1)c(=O)c(C(=O)c1ccccc1)cn2CC(=O)Nc1ccc(Cl)cc1	none
CNc1nc(C2CCCN(C)C2)nc2c1CN(C(=O)Cc1c[nH]c3ccccc13)CC2 (configuration not stated)	none
O=C1CC(c2ccco2)Cc2[nH]c(=O)c(C(=O)Nc3ccc(Cl)cc3)cc21 (configuration not stated)	USP28 inh 35, USP17 block 60
CC(C)c1nc2sc3c(NCCN4CCOCC4)ncnc3c2c2c1CCC2	USP28 inh 35
Cc1cc(NC(=O)c2cc(-c3cccnc3)n[nH]2)ccc1Br	USP28 inh 48.3, USP17 block 32.9, USP30 inh 67.8
COc1ccc(-c2nc3ccc(Cl)cn3c2NCCc2ccccc2)cc1	none
COCCCN1CCS(=O)(=O)c2c(Cl)c(F)nc(Oc3ccccc3)c21	USP17 block 41
Cc1ccc(C(=O)COC(=O)CCCC(=O)Nc2ccc(F)cc2)cc1[N+](=O)[O-]	none
Cc1ccc(Nc2nccc(C3CCCN3CC(N)=O)n2)nc1 (configuration not stated)	none
CCOc1cc(OCC)cc(C(=O)Nc2ccc(NC(=O)c3ccco3)c(OC)c2)c1	none
COc1cccc(-c2ocnc2C(=O)Nc2c(C)cccc2C)c1	none (no result: USP28 inh, USP30 inh)
Cc1ccc(-c2c(NC(=O)c3cccc([N+](=O)[O-])c3)n(C)c3ccccc3c2=O)cc1	USP30 inh 32.4
COc1ccc(S(=O)(=O)N2CCC(Nc3nc(C)cc(=O)[nH]3)CC2)cc1	none
O=C1CCCN1CC(=O)N1C[C@@H]2[C@@H](C1)OCC(=O)N2Cc1ccc(F)cc1	none
O=C(NC[C@H]1OC[C@@H]2CCN(Cc3cccnc3)C[C@@H]21)c1ccno1	none
CCOC(=O)N1CCN(C(=O)CSc2nc3c(cnn3-c3ccc(Cl)cc3)c(=O)[nH]2)CC1	none
C/C1=C\CC(=O)OC23C(=O)NC(Cc4ccccc4)C2C(C)C2(C)OC2C3/C=C/CC(C)C1=O (configuration not stated)	none
